Screening results: PubChem, National Center for Advancing Translational Sciences (NCATS)
Sampled rows, rich in hits. Any-hit rate of the full collection: about 21%.
Pf growth 48h = Primary qHTS for delayed death inhibitors of the malarial parasite plastid, 48 hour incubation | AID 504832, 2011 | P. falciparum luciferase growth in erythrocytes, 48 h | 310,000 compounds, 5.9% hits | Potency, µM (highest dose often 28.7 µM), actives largely listed as inhibitors
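Parasite viability was followed by luminescence of a genomically integrated firefly luciferase. Cultures held 0.1% parasitemia at 2% hematocrit (final), incubated under 5% CO2 at 37 C.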
Pf growth 96h = Primary qHTS for delayed death inhibitors of the malarial parasite plastid, 96 hour incubation | Potency, µM (doses to about 28.7 µM), most hits filed as inhibitors | 320,000 compounds, 6.9% hits | P. falciparum luciferase reporter growth, 96 h
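Compounds incubated with erythrocytes infected by luciferase-expressing P. falciparum (2% hematocrit, 0.05% parasitemia final) for 96 hours, 37 C in 5% CO2. Growth inhibition scored as decreased luciferase luminescence.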
NS1 function inh = qHTS Assay for Inhibitors of Influenza NS1 Protein Function | Potency, µM (doses to about 46.1 µM) | 270,000 compounds, 0.4% hits | AID 2326, 2010; calls by dose curve; also: actives are rising curves; nearly all actives have a fitted effect of over 50% in size
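Recovery from NS1-induced slow growth read by OD600 in budding yeast switched to galactose assay medium (pH 6.0, -URA) at 1:100 dilution. Compound 23 nl per well; the matching strain lacking NS1 serves as control.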
Cycloheximide cs = Cycloheximide Counterscreen for Small Molecule Inhibitors of Shiga Toxin; max response, %; 300,000 compounds, 12% hits; AID 2314, 2010; cell reporter, cycloheximide protein synthesis inhibition counterscreen; in the data active = max response mostly above about 13%, no sharp cut-off; inactive = mostly below about 14%; also: read at 38.3 µM for the half of the compounds with a filed dose
Sm TGR inh = qHTS Assay for the Inhibitors of Schistosoma Mansoni Peroxiredoxins; Schistosoma mansoni thioredoxin glutathione reductase (TGR), Q962Y6; Potency, µM (doses to about 114 µM), usual class: inhibitors; 360,000 compounds, 3% hits; purified TGR, DTNB reduction, TNB absorbance 405 nm; also: nearly all actives have a fitted effect of over 60% in size
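Kinetic colorimetric format: TGR-catalysed, NADPH-driven DTNB reduction monitored via TNB absorbance. Enzyme dispensed at 20 nM; compound exposure 15 min at room temperature before reaction start.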
Shiga inhibitor = A qHTS for Small Molecule Inhibitors of Shiga Toxin. inhibition, % at 38.7 µM. Vero cells, Shiga toxin protein synthesis inhibition reporter. 290,000 compounds, 9.2% hits. AID 2315, 2010; in the data active = inhibition mostly above about 28%, no sharp cut-off; inactive = mostly below about 43%
Numbers stand for hits; – = inactive; ? = inconclusive; · = no result shown; [ ] = remark or other dose. Unless noted, calls follow the shape of the dose curve; as a rule, active = well fitted curve in the direction sought with a large enough effect; inconclusive = small, poorly fitted or top-dose-only effect, or another doubt; inactive = no such curve, though single readings can be large; an effect the other way counts as inactive or inconclusive.

SMILES	Pf growth 48h	Pf growth 96h	NS1 function inh	Cycloheximide cs	Sm TGR inh	Shiga inhibitor
COCCNC(=O)CN1C(=O)c2cccnc2Sc2ccccc21	·	·	·	·	–	·
CCOC(=O)C1(Cc2ccccc2Cl)CCN(Cc2csc(C(C)=O)c2)CC1	?	?	–	–	–	–
COCCCNC(=O)c1nn(-c2ccc(C)cc2)c(=O)n(C)c1=O	·	·	·	·	–	·
C=CCN1CCc2cccc3c2[C@H]1Cc1ccc(O)c(O)c1-3	?	–	–	–	1.6µM	–
O=C(/C=C/c1ccccc1)/C=C/c1ccccc1	–	?	–	50	25µM	134
COc1ccc(N2CCN(c3ncccc3C#N)CC2)cc1	–	–	–	11	–	–
CCc1ccc(N(C(C)=O)c2nc(CCl)cs2)cc1	–	–	–	29.3	–	–
O=C(/C=C/c1ccccc1)Nc1cc(-c2nc3ccccc3o2)ccc1Cl	·	·	·	·	–	·
CC(NC(=O)/C=C/c1ccccc1[N+](=O)[O-])C1CC2CCC1C2 (stereo unspecified)	?	?	–	–	–	–
COc1ccc(-n2c3c(cc(C(=O)NC4CCSC4=O)c2=O)C(=O)CC(C)(C)C3)cc1 (stereo unspecified)	–	–	–	–	–	–
O=C(CCc1nnc(CCCCc2ccccc2)o1)N1CCCCC1CCO (stereo unspecified)	–	–	–	–	–	–
CSCCC(NS(=O)(=O)c1ccc(Cl)c(Cl)c1)C(=O)O (stereo unspecified)	–	–	–	–	–	–
CCN(Cc1ccccc1)S(=O)(=O)c1cn(C)cn1	–	?	–	–	–	–
Cn1c(CNC(=O)CSc2n[nH]c(-c3ccccc3)n2)nc2ccccc21	·	·	·	·	–	·
CC(C)N(C(=S)NC1CC2CCC1C2)c1ccccc1 (stereo unspecified)	–	–	·	–	–	–
CC(n1cnnn1)C12CC3CC(CC(C3)C1)C2 (stereo unspecified)	?	1.7µM	–	–	–	–
CCOC(=O)CC(NC(=O)CCc1c(C)nc2c(c(C)nn2-c2ccc(C)c(C)c2)c1C)c1ccc(C)cc1 (stereo unspecified)	·	·	·	·	–	·
Cc1ccc(C(=O)COC(=O)CCC(=O)Nc2ccc(Oc3cc(C)ccc3C(C)C)cc2)cc1	·	·	·	·	–	·
COc1ccccc1OCc1ccc(C(=O)Nc2cc(OC)c(OC)c(OC)c2)o1	–	–	–	–	–	–
CCc1ccc(NC(=O)C2(c3cccs3)CCOCC2)cc1	·	·	·	·	–	·
COCCCNC(=O)c1c[nH]c2ccc(S(=O)(=O)N3CCc4ccccc43)cc2c1=O	11.7µM	–	·	–	–	–
O=C(NC1CCCC1)c1n[nH]c2ccccc12	–	–	–	43	–	–
Nc1nonc1-c1nc2ccccc2n1Cc1c(Cl)cccc1Cl	·	·	·	·	–	·
CC(=O)c1ccc(N2Cc3ccccc3/C2=N\C(=O)Nc2ccccc2)cc1	–	–	–	28	–	–
COc1ccc(-n2cc(CN3CCC(OC)CC3)c(-c3cccc(F)c3)n2)cc1	10µM	–	–	–	–	–
SMILES	Pf growth 48h	Pf growth 96h	NS1 function inh	Cycloheximide cs	Sm TGR inh	Shiga inhibitor
Cc1ccc(C(C)C)c(OCCCn2c(=O)oc3ccccc32)c1	·	·	·	·	–	·
CC(C)c1ccc(/C=C2\CC/C(=C\C=N\N(C)C)C2=O)cc1	·	?	–	55.3	–	124.6
Cc1c(C)c2ccc(O)c(CN3CCCC3)c2oc1=O	?	?	–	–	–	–
CCOC(=O)/C(C(=Nc1ccccc1)Nc1ccccc1)=C(\C)O	–	10µM	–	–	–	–
Cn1c(N)c(C(=O)Nc2ccc3ccccc3c2)sc1=S	–	–	–	43	–	57
Cc1cccc(NC(=O)CNC(=O)c2ccc3c(c2)OCO3)n1	?	–	·	·	–	·
Cc1ccc(C)c(Cn2c(=O)c3c(nc4n3CCN4c3ccccc3)n(C)c2=O)c1	·	·	·	·	–	·
COc1ccc(-n2cc(CN(C)CCO)c(-c3cccc(F)c3)n2)cc1	?	–	–	54	–	107
CCC(=O)Oc1ccc2c(c1)O/C(=C\c1ccco1)C2=O	–	–	–	16	11µM	43
CC1CCCCN1C(=O)c1ccc(CS(=O)(=O)Cc2ccccc2)cc1 (stereo unspecified)	–	?	–	–	–	–
CCOP(=O)(c1ccccc1)c1nc(-c2ccccc2C)oc1NCc1ccccc1 (stereo unspecified)	11.7µM	?	–	–	–	–
Cn1c(SCC(=O)NC2CC2)nnc1-c1ccc(Cl)cc1	–	–	·	·	–	·
COc1ccccc1C(=O)Nc1ccnn1C1CCN(C/C=C/c2ccc(F)cc2)CC1	12µM	–	–	–	–	–
CC(=O)c1cccc(Nc2nc(=O)c3cccnc3s2)c1	·	–	–	–	–	–
O=C(N/N=C/c1ccncc1)C1CC1(c1ccccc1)c1ccccc1 (stereo unspecified)	?	5.2µM	–	–	–	–
CCc1cccc2c(C(=O)COC(=O)c3c(C)noc3C)c[nH]c12	–	–	–	–	–	–
CCC(=O)OCc1cnc(C)c2oc(=O)c(C(=O)Nc3ccc(CC)cc3)cc12	·	·	·	·	–	·
O=C(CSc1nnc(-c2cccc(Cl)c2)o1)N1CCc2ccccc21	·	·	·	·	–	·
O=c1oc2ccccc2n1Cc1ccccc1	–	–	–	–	–	–
CC(=O)Nc1ccc(NC(=O)COC(=O)c2ccccn2)cc1	–	–	–	–	–	–
O=C(O)CCC(=O)Nc1cccc(-c2nc3ccccc3o2)c1	–	–	–	–	–	–
CCOc1ccccc1C(=O)NC1CC2CCCC(C1)N2Cc1nnnn1Cc1ccco1 (stereo unspecified)	11.7µM	?	–	–	–	–
COCc1cc(C)nc2sc(C(=O)Nc3ccccc3OC)c(N)c12	–	?	–	–	–	–
COc1ccc(NC(=O)N2CCCC2)cc1OC	–	·	–	–	–	–
COC(=O)c1ccc(CSc2nnc3c(n2)[nH]c2ccccc23)cc1	–	–	–	–	–	–
O=C(CCCCCCC(=O)Nc1ccccc1)NO	0.21µM	0.13µM	·	·	·	·
O=C1CSC(=Nc2cccc([N+](=O)[O-])c2)N1	–	1.7µM	–	–	–	–
CC(=O)c1ccc(-n2c(CCC(=O)O)ccc2-c2cccs2)cc1	–	–	–	–	0.891µM	–
Cc1ccc(CNC(=O)CSc2nc3c(sc4ccccc43)c(=O)n2CCCN2CCCC2)cc1	10µM	–	·	–	–	–
